{"source": "ChEMBL document CHEMBL3433997", "about": "“St. Jude Leishmania screening dataset” (2016)"}
{"biological_target": "Solute carrier family 2, facilitated glucose transporter member 1 (Homo sapiens) (UniProt P11166)", "sequence (P11166 whole entry)": "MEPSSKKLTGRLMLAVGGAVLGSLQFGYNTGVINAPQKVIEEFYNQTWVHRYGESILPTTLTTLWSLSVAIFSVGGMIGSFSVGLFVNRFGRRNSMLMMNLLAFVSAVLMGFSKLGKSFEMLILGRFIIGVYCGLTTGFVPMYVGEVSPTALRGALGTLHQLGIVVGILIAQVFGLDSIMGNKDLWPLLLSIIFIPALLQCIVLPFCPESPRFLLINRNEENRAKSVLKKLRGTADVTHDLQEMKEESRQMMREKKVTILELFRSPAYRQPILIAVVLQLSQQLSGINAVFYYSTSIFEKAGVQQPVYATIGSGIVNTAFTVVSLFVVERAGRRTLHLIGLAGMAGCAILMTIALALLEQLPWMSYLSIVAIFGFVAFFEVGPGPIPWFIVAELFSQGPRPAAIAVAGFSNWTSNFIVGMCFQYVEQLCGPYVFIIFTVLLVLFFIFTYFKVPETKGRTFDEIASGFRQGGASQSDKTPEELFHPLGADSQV", "test": "ST_JUDE_LEISH: Cytotoxicity at 2uM final concentration against transgenic Leishmania Mexicana promastigotes LmGLUT1 that are glucose transport deficient and complemented with the human glucose transporter GLUT1. Activity is measured by DNA content using SYBR green in vitro", "assay_type": "functional", "units": {"inhibition": "%"}}
{"smiles": "COC(=O)c1cccc(N2CCN(CCCNC(=O)/C(=C/C=C/c3cc4cc(Cl)c(Cl)cc4[nH]3)OC)CC2)c1", "inhibition": 2.24}
{"smiles": "Cc1noc(-c2ccc(NC[C@@H](C)NC[C@H](O)c3cccc(Cl)c3)cc2)n1", "inhibition": 3.79}
{"smiles": "COc1ccc(-c2cc(C(=O)N[C@@H](CC3CCCCC3)C(=O)NCCN3CCCCC3)ccc2O)cc1", "inhibition": -0.43}
{"smiles": "O=C(CCCCCNC(=O)c1ccc(O)c(-c2cccc(C(F)(F)F)c2)c1)NCCN1CCCCC1", "inhibition": 5.39}
{"smiles": "Nc1cccc(CNCc2cccc(-c3ccc(-c4nc5cc(C(F)(F)F)ccc5[nH]4)cc3)c2)c1", "inhibition": 4.8}
{"smiles": "CCCCOC(=O)C1=C(C)NC2=C(C(=O)CCC2)C1c1ccc(OC)c(Br)c1", "note": "(stereo not given)", "inhibition": 0.77}
{"smiles": "COc1ccc2c(=O)c(I)c(C)[nH]c2c1", "inhibition": -1.2}
{"smiles": "N=C(N)NCCCC(=O)NCC(N)=O", "inhibition": 5.44}
{"smiles": "COc1ccc2ncc(Cl)c([C@@H](O)CN3CCC(NCc4cc5c(cn4)OCCO5)CC3)c2c1", "inhibition": 9.54}
{"smiles": "CN(C)c1ccc(NC(=O)Nc2ccnc3ccccc23)cc1Br", "inhibition": 8.81}
{"smiles": "CC(C)(C)c1ccc(-c2ccccc2CNC(=O)c2cccc(O)c2)cc1", "inhibition": 6.97}
{"smiles": "CC(=O)c1cccc2cc(C(=O)NC3CCC(CCN4CCc5ccc(C#N)cc5C4)CC3)[nH]c12", "note": "(stereo not given)", "inhibition": 2.35}
{"smiles": "CC(CCCCOCCc1ccccc1)NCC(O)c1cc(Cl)c(N)c(Cl)c1", "note": "(stereo not given)", "inhibition": 2.66}
{"smiles": "CS(=O)(=O)CCNCc1cc(-c2cc3ncnc(Nc4ccc(OCc5cccc(F)c5)c(Cl)c4)c3s2)cs1", "inhibition": 5.58}
{"smiles": "Cc1cc(N[C@@H](CC(C)C)C(=O)NCCOc2ccccc2)nc(Nc2ccccc2)n1", "inhibition": 6.84}
